# In PubChem BioAssay (NCATS):
# A number with no mark means an inactive call. Records with an inconclusive call do not appear. Where a call stands in place of a potency, no number is given. The source made the active and inactive calls. Unless noted, the call rests on the fitted dose curve; in most records, active means well fitted curve in the direction sought with a large enough effect; inconclusive means small, poorly fitted or top-dose-only effect, or another doubt; inactive means no such curve, though single readings can be large; an effect the other way counts as inactive or inconclusive. Bridge positions count the residues as written; N and C are the ends. Square brackets hold non-standard residues; d marks the D form. Peptide text beside a SMILES is read from it. * marks the point of attachment. Ileψ(thiazoline)Cys = CC[C@H](C)[C@H](N)C1=N[C@H](C(=O)*)CS1; d(aIle) = CC[C@H](C)[C@@H](N)C(=O)O; dOrn = NCCC[C@@H](N)C(=O)O
# Legend:
# [1] = Confirmation and Secondary Assay for Modulators of Hemoglobin Beta Chain Splicing at IVS2 654 locus (AID 910);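 further: HeLa cells stably carrying EGFP split by mutant beta-globin IVS2-654 intron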
# Method in brief: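 HeLa cells stably expressing EGFP interrupted by β-globin IVS2-654 intron, seeded overnight in Opti-MEM/2% FCS, then treated 2 days at 37 °C. Restored splicing read as total peak GFP intensity per well by laser scanning cytometry (488 nm excitation, 500–520 nm emission); 500 nM antisense PNA as control.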
# [2] = Confirmation and Secondary Assay for Modulators of Hemoglobin Beta Chain Splicing at IVS2 705 locus (AID 930);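 further: HeLa cells stably expressing the EGFP-705 splicing reporter; GFP fluorescence per well restored by corrected splicing of the IVS2-705 intron in EGFP; series mostly up to about 46 µM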
# Method in brief: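 HeLa cells stably carrying EGFP interrupted by mutant beta-globin intron 2 (IVS2-705) treated 2 days at 37C with compound; 500 nM antisense PNA as control. Correct splicing read as total peak GFP intensity per well by laser-scanning cytometry.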
# [3] = molecular target: DNA dC->dU-editing enzyme APOBEC-3G (Homo sapiens) (UniProt Q9HC16); assay: qHTS for inhibitors of Vif-A3G interactions: Validation (AID 588379)
# Method in brief: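 HeLa cells stably expressing Vif and A3G-eYFP, 700 cells/well, incubated overnight at 37 deg C, then exposed to compound overnight at 37 deg C. Inhibition of Vif-mediated degradation read as increased yellow fluorescence (Ex 488/Em 500-530) by laser-scanning cytometry.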
# [4] = molecular target: Guanine nucleotide-binding protein G(i) subunit alpha-1 (Homo sapiens) (UniProt P63096); assay: qHTS Assay for Inhibitors of RGS12 GoLoco Motif Activity (Green Fluorophore) (AID 879);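 further: negative values mean loss of peptide binding seen as reduced polarization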
# Method in brief: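 Fluorescence polarization assay: 50 nM Gαi1 with 10 nM FITC-labeled RGS12 GoLoco peptide in 10 mM Tris pH 7.5, 150 mM NaCl, 0.1 mM GDP, 0.05% NP40, 10 min at room temperature with compound.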
# [5] = qHTS Assay for Identification of Small Molecule Agonists for Thrombopoietin (TPO) Signaling Pathway (AID 917)
# Method in brief: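 Murine Ba/F3 cells stably expressing human TPO receptor and a Glycoprotein IIb promoter–luciferase reporter were IL-3-starved overnight, then treated with compounds plus TPO (26 pM final, its EC50) for 24 hrs at 37 C; luminescence was read.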
# [6] = molecular target: Muscarinic acetylcholine receptor M1 (Rattus norvegicus) (UniProt P08482); assay: qHTS Assay for Antagonists of Acetylcholine Muscarinic M1 Receptor: Kinetic Measurement of Intracellular Calcium Response (AID 943);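 further: Fluo-4 calcium signal as peak divided by basal fluorescence over 4 min; series mostly up to about 35 µM; nearly all actives have a fitted effect of over 75% in size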
# Method in brief: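 CHO cells stably expressing rat M1 were loaded with no-wash Fluo-4 dye for 1 h at 37C, pre-incubated 10 min with compound, then challenged with EC80 carbachol (100 nM final); kinetic calcium read 4 min, peak/basal ratio.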
# [7] = molecular target: Muscarinic acetylcholine receptor M1 (Rattus norvegicus) (UniProt P08482); assay: qHTS Assay for Antagonists of Acetylcholine Muscarinic M1 Receptor: Measurement of IP-One Response (AID 944); further: nearly all actives have a fitted effect of over 75% in size
# Method in brief: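 CHO cells expressing rat M1 receptor, recovered overnight, were pre-incubated 10 min with compound, then stimulated 30 min with carbachol at EC80 (200 nM) in LiCl-containing buffer, pH 7.4. IP1 accumulation was read by HTRF (620/665 nm).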
# [8] = molecular target: Pyruvate kinase (Leishmania mexicana) (UniProt Q27686); assay: qHTS Validation Assay for Inhibitors of Leishmania Mexicana Pyruvate Kinase (AID 945)
# Method in brief: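 Eight-point qHTS titrations in triplicate, data normalized to DMSO neutral control. Reaction: 0.2 nM LmPYK E451W mutant, 0.5 mM PEP, 0.1 mM ADP, 7 mM MgCl2, pH 7.2, one hour at room temperature; luminescent ATP detection.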
# [9] = molecular target: Pyruvate kinase PKM (Homo sapiens) (UniProt P14618); assay: qHTS Assay for Activators of Human Muscle Pyruvate Kinase (AID 954; active means well fitted curve in the direction sought with a large enough effect, not every such curve was filed as active)
# Method in brief: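 Enzyme was run at intermediate activity so both inhibitors and activators could be detected. ATP formed from ADP and PEP by 0.1 nM human PKM2 during a 1 h room-temperature incubation was quantified by coupled luciferase luminescence.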
# [10] = molecular target: Alpha-galactosidase A (Homo sapiens) (UniProt P06280); assay: Counterscreen for Glucocerebrosidase Inhibitors: qHTS Assay for Human alpha-Galactosidase at pH 4.5 (AID 992)
# Method in brief: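 Read-out is 4-methylumbelliferone fluorescence (365 nm excitation, 440 nm emission) after a pH 10 NaOH/glycine stop. Reactions held 2 nM enzyme and 80 uM substrate at pH 4.5 for 20 min at room temperature.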
# [11] = molecular target: alpha-glucosidase (Oryza sativa, rice) (UniProt Q653V4); assay: Counterscreen for Glucocerebrosidase Inhibitors: qHTS Assay for Rice alpha-Glucosidase at pH 5.0 (AID 997)
# Method in brief: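 Rice alpha-glucosidase (4 nM final) with 400 uM 4-methylumbelliferyl-alpha-D-glucopyranoside in citrate buffer pH 5.0, 20 min at room temperature, stopped at pH 10; fluorescence 365/440 nm, compounds 0.7 nM–77 uM, AC50 from Hill fits.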
# [12] = qHTS Assay for Identification of Small Molecule Agonists for Hypoxia Response Element Signaling Pathway (AID 914; active means well fitted activation curve with a large enough effect in the signal ratio, with a control signal flat, not every such curve was filed as active; the % refers to the signal ratio); conditions: ME-180 (cervical carcinoma) HRE-bla reporter, beta-lactamase ratio, CoCl2, 17 h; activation: stronger effect = higher value
# Method in brief: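 HRE-bla ME-180 cells with beta-lactamase reporter under hypoxia response element, compounds with EC50 CoCl2 for 17 hours at 37 C. CCF4 substrate, 460nm/530nm emission ratio gave %Activity; AC50 from titration series.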
# DNA dC->dU-editing enzyme APOBEC-3G (Homo sapiens), sequence (Q9HC16 whole entry, looked up): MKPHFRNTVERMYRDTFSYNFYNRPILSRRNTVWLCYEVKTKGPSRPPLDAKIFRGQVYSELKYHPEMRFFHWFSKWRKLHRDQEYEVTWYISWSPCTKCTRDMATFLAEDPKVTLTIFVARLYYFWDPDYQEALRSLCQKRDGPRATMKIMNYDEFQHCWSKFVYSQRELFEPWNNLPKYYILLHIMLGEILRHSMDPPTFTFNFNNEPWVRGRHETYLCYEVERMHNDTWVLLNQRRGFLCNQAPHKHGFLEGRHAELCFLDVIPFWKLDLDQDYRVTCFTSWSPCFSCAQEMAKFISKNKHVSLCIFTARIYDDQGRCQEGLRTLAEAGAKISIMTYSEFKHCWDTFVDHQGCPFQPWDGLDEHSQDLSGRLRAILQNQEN
# Muscarinic acetylcholine receptor M1 (Rattus norvegicus), sequence (P08482 whole entry, looked up): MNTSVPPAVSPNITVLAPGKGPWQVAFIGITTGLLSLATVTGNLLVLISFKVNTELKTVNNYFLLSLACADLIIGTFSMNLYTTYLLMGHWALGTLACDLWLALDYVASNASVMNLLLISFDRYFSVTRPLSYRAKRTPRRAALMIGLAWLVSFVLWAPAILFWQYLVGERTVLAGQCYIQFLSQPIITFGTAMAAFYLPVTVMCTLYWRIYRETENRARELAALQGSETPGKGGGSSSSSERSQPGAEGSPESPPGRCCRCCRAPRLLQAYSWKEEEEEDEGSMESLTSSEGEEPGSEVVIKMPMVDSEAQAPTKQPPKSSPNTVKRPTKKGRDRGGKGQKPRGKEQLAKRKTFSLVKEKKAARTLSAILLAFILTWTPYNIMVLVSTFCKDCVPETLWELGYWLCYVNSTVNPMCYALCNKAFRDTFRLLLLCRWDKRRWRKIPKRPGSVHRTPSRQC
# Pyruvate kinase (Leishmania mexicana), sequence (Q27686 2-499 E452W): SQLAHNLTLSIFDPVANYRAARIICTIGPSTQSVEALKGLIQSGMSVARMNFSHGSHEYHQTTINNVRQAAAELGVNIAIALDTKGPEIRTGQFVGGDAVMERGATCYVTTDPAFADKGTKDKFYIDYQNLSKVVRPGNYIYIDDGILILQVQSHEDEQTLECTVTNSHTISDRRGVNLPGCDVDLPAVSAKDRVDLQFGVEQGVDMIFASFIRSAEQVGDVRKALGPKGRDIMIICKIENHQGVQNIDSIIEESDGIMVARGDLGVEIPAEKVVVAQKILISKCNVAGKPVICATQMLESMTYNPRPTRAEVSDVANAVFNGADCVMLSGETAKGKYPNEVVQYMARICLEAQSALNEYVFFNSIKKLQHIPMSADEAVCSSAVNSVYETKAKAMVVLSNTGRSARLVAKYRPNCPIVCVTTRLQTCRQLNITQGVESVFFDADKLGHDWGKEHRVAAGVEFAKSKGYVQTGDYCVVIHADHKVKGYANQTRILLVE
# Alpha-galactosidase A (Homo sapiens), sequence (P06280 whole entry, looked up): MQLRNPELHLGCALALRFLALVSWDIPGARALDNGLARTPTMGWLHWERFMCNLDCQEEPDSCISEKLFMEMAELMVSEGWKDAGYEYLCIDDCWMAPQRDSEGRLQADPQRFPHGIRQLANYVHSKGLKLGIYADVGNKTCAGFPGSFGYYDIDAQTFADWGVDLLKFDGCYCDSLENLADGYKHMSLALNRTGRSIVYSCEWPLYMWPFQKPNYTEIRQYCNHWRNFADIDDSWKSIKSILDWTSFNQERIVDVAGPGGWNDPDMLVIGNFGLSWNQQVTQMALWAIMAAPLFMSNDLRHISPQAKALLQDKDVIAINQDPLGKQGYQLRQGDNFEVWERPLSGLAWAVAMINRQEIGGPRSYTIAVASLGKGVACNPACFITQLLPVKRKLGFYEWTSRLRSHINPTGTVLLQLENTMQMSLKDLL
# Guanine nucleotide-binding protein G(i) subunit alpha-1 (Homo sapiens), sequence (P63096 whole entry, looked up): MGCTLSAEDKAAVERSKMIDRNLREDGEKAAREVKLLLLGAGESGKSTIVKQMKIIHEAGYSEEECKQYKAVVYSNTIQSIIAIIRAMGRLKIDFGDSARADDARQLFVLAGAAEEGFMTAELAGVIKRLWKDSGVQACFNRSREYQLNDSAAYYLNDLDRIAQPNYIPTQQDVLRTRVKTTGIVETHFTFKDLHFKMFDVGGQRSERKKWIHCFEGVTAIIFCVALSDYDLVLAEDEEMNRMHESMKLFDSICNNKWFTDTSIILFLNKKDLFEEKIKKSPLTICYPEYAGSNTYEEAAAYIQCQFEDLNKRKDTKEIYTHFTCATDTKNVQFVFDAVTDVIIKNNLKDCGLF
# Pyruvate kinase PKM (Homo sapiens), sequence (P14618 whole entry, looked up): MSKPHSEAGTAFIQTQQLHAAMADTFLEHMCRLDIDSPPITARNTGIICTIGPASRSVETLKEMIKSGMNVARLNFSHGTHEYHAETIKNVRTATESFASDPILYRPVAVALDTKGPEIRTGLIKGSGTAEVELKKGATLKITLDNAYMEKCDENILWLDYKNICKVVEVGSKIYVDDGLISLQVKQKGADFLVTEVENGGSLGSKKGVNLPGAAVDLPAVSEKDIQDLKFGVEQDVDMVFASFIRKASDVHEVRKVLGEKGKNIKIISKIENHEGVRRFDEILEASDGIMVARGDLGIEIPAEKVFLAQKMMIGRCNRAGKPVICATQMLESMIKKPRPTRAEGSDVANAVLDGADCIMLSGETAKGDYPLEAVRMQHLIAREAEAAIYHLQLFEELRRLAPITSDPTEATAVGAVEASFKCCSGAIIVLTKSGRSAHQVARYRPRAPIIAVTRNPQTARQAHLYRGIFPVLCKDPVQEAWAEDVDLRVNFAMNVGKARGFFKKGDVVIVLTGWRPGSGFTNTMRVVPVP
structure (smiles),measurement,setting,value
Fc1ccc(Nc2nc(-c3cccnc3)nc3ccccc23)cc1,Potency,[1],inactive
same,Potency,[2],inactive
COc1cc(C2Oc3cc(C4Oc5cc(O)cc(O)c5C(=O)C4O)ccc3OC2CO)ccc1O (stereo not drawn),Potency,[1],inactive
same,Potency,[2],inactive
Cc1ccc2c(c1)c1c3n2CCN[C@H]3CCC1,outcome,[3],inactive
COc1ccc([C@@H]2CC(=O)c3c(O)cc(O)cc3O2)cc1O,outcome,[3],inactive
CC(=O)/C(C)=N\O,outcome,[4],inactive
same,outcome,[5],inactive
same,outcome,[6],inactive
same,outcome,[7],inactive
same,outcome,[8],inactive
same,outcome,[9],inactive
same,outcome,[10],inactive
same,outcome,[11],inactive
same,outcome,[3],inactive
CC[C@H](C)[C@H](N)C1=N[C@H](C(=O)N[C@@H](CC(C)C)C(=O)N[C@@H](CCC(=O)O)C(=O)N[C@@H](C(=O)N[C@H]2CCCCNC(=O)[C@@H](CC(N)=O)NC(=O)[C@@H](CC(=O)O)NC(=O)[C@@H](Cc3cnc[nH]3)NC(=O)[C@@H](Cc3ccccc3)NC(=O)[C@@H]([C@@H](C)CC)NC(=O)[C@@H](CCCN)NC2=O)[C@@H](C)CC)CS1 ({Ileψ(thiazoline)Cys}-LE[d(aIle)]K[dOrn][d(aIle)][dF][dH][dD][dN]; lactam 4-C),activation,[12],-5.24%
CC(=O)S[C@H]1CC2=CC(=O)CC[C@@]2(C)[C@H]2CC[C@@]3(C)[C@H](CC[C@]34CCC(=O)O4)[C@@H]12,activation,[12],-20.6%
O=c1cc(-c2cccc(O)c2)oc2cc(O)ccc12,outcome,[3],inactive
